# Laboratory results reported in the supplement of paper PMC12282887.
# ± gives the standard deviation of the averaged measurements.
# Test system: E. coli BW25113 micFp lux reporter
# Assay: promoter activity interaction Z-score (Lux/OD deviation from empty-vector control); higher = stronger promoter induction by the compound
# Description: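 E. coli BW25113 (wild type or ΔmarA/ΔsoxS/Δrob) carrying pTU175 luxCDABE promoter reporters was grown in LB in 384-well plates at 37°C with each of 94 compounds at 4 two-fold concentrations, in biological duplicates. Luminescence and OD600 were read every 30 min for 12 h and integrated as AUC over 8 h (0-8 h WT, 1-9 h mutants). Lux AUC was divided by OD AUC; the interaction score is the residual of a Huber robust fit of each promoter against the empty-vector control, then Z-transformed per promoter.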
structure (smiles),measurement,setting,value
Cc1c(N)nc([C@H](CC(N)=O)NC[C@H](N)C(N)=O)nc1C(=O)N[C@H](C(=O)N[C@H](C)[C@@H](O)[C@H](C)C(=O)N[C@H](C(=O)NCCc1nc(-c2nc(C(=O)NCCC[S+](C)C)cs2)cs1)[C@@H](C)O)[C@@H](OC1OC(CO)C(O)C(O)C1OC1OC(CO)C(O)C(OC(N)=O)C1O)c1cnc[nH]1 (stereo partly drawn) [Bleomycin],promoter activity interaction Z-score,"0.038 µg/ml, genetic background: wild type",-0.542 ± 0.065
same,promoter activity interaction Z-score,"0.038 µg/ml, genetic background: ΔmarA",-0.018 ± 0.18
same,promoter activity interaction Z-score,"0.038 µg/ml, genetic background: Δrob",-0.0145 ± 0.17
same,promoter activity interaction Z-score,"0.038 µg/ml, genetic background: ΔsoxS",-0.239 ± 0.3
same,promoter activity interaction Z-score,"0.076 µg/ml, genetic background: wild type",-0.384 ± 0.099
same,promoter activity interaction Z-score,"0.076 µg/ml, genetic background: ΔmarA",-0.0986 ± 0.079
same,promoter activity interaction Z-score,"0.076 µg/ml, genetic background: Δrob",-0.0358 ± 0.11
same,promoter activity interaction Z-score,"0.076 µg/ml, genetic background: ΔsoxS",-0.0314 ± 0.21
same,promoter activity interaction Z-score,"0.15 µg/ml, genetic background: wild type",-0.758 ± 0.17
same,promoter activity interaction Z-score,"0.15 µg/ml, genetic background: ΔmarA",0.0263 ± 0.051
same,promoter activity interaction Z-score,"0.15 µg/ml, genetic background: Δrob",0.317 ± 0.023
same,promoter activity interaction Z-score,"0.15 µg/ml, genetic background: ΔsoxS",-0.34 ± 0.014
same,promoter activity interaction Z-score,"0.3 µg/ml, genetic background: wild type",-0.844 ± 0.18
same,promoter activity interaction Z-score,"0.3 µg/ml, genetic background: ΔmarA",-0.0349
same,promoter activity interaction Z-score,"0.3 µg/ml, genetic background: Δrob",-0.227 ± 0.59
same,promoter activity interaction Z-score,"0.3 µg/ml, genetic background: ΔsoxS",-1.55
CC(=O)N[C@H]1[C@@H](O[C@@H]2O[C@H](CC(O)[C@H]3O[C@@H](n4ccc(=O)[nH]c4=O)[C@H](O)[C@@H]3O)[C@H](O)[C@H](O)[C@H]2NC(=O)/C=C/CC(C)C)O[C@H](CO)[C@@H](N)[C@@H]1O (stereo partly drawn) [Tunicamycin],promoter activity interaction Z-score,"2.6 µg/ml, genetic background: wild type",0.395 ± 0.012
same,promoter activity interaction Z-score,"2.6 µg/ml, genetic background: ΔmarA",0.0327 ± 0.17
same,promoter activity interaction Z-score,"2.6 µg/ml, genetic background: Δrob",0.0339 ± 0.11
same,promoter activity interaction Z-score,"2.6 µg/ml, genetic background: ΔsoxS",0.164 ± 0.031
same,promoter activity interaction Z-score,"5.3 µg/ml, genetic background: wild type",0.157 ± 0.33
same,promoter activity interaction Z-score,"5.3 µg/ml, genetic background: ΔmarA",-0.0548 ± 0.095
same,promoter activity interaction Z-score,"5.3 µg/ml, genetic background: Δrob",0.115 ± 0.13
same,promoter activity interaction Z-score,"5.3 µg/ml, genetic background: ΔsoxS",-0.136 ± 0.086
same,promoter activity interaction Z-score,"10.6 µg/ml, genetic background: wild type",-0.104 ± 0.25
same,promoter activity interaction Z-score,"10.6 µg/ml, genetic background: ΔmarA",0.0656 ± 0.17
same,promoter activity interaction Z-score,"10.6 µg/ml, genetic background: Δrob",0.0163 ± 0.13
same,promoter activity interaction Z-score,"10.6 µg/ml, genetic background: ΔsoxS",-0.276 ± 0.12
same,promoter activity interaction Z-score,"21.1 µg/ml, genetic background: wild type",-0.663 ± 0.012
same,promoter activity interaction Z-score,"21.1 µg/ml, genetic background: ΔmarA",-0.0908 ± 0.024
same,promoter activity interaction Z-score,"21.1 µg/ml, genetic background: Δrob",-0.359 ± 0.073
same,promoter activity interaction Z-score,"21.1 µg/ml, genetic background: ΔsoxS",-0.569 ± 0.028
C[C@]12CC[C@H]3[C@@H](CCC4=CC(=O)CC[C@@]43C)[C@@H]1CC[C@@H]2O [Testosterone],promoter activity interaction Z-score,"18 µg/ml, genetic background: wild type",-0.197 ± 0.0038
same,promoter activity interaction Z-score,"18 µg/ml, genetic background: ΔmarA",0.0474 ± 0.038
same,promoter activity interaction Z-score,"18 µg/ml, genetic background: Δrob",-0.0298 ± 0.091
same,promoter activity interaction Z-score,"18 µg/ml, genetic background: ΔsoxS",0.319 ± 0.18
same,promoter activity interaction Z-score,"36.1 µg/ml, genetic background: wild type",-0.14 ± 0.34
same,promoter activity interaction Z-score,"36.1 µg/ml, genetic background: ΔmarA",0.094 ± 0.098
same,promoter activity interaction Z-score,"36.1 µg/ml, genetic background: Δrob",-0.000736 ± 0.15
same,promoter activity interaction Z-score,"36.1 µg/ml, genetic background: ΔsoxS",-0.0287 ± 0.15
same,promoter activity interaction Z-score,"72.1 µg/ml, genetic background: wild type",0.142 ± 0.26
same,promoter activity interaction Z-score,"72.1 µg/ml, genetic background: ΔmarA",0.527 ± 0.063
same,promoter activity interaction Z-score,"72.1 µg/ml, genetic background: Δrob",0.174 ± 0.16
same,promoter activity interaction Z-score,"72.1 µg/ml, genetic background: ΔsoxS",0.257 ± 0.41
same,promoter activity interaction Z-score,"144.2 µg/ml, genetic background: wild type",0.181 ± 0.03
same,promoter activity interaction Z-score,"144.2 µg/ml, genetic background: ΔmarA",0.196 ± 0.089
same,promoter activity interaction Z-score,"144.2 µg/ml, genetic background: Δrob",0.202 ± 0.074
same,promoter activity interaction Z-score,"144.2 µg/ml, genetic background: ΔsoxS",0.625 ± 0.45
